# Bioassay records from PubChem BioAssay.
# HT1080 IDH1KD tx = qHTS for induction of synthetic lethality in tumor cells producing 2HG: qHTS for the HT-1080-IDH1KD cell line | Potency, µM (series often up to 46.1 µM), without a hit: top-dose activity, negative = toxicity, actives largely listed as cytotoxic | HT-1080 IDH1 knockdown viability, ATP luminescence, 48 h | 2% of 360,000 active | AID 686971, 2013;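 note: 0% = DMSO wells and -100% = cell-free medium wells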
#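 IDH1KD HT-1080 cells, 750/well, RPMI + 5% FBS; compound pinned after 2 h settling; 48 h, 37 °C; CellTiter-Glo luminescence; % activity normalised to DMSO and no-cell wells; curves fitted, classed by r2 and efficacy.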
# TGFb inhibitor = qHTS for Inhibitors of TGF-b; HepG2 CAGA-GFP TGF-b/SMAD3 reporter, GFP fluorescence, 18 h; TGF-beta stimulated, 500 pg/mL final; Potency, µM (highest dose often 46.1 µM), for the others: top-dose activity, negative = inhibition, usual class: inhibitors; 1.2% of 410,000 active; AID 588855, 2011; note: % is set by controls: 0 for no effect and ±100 for the full control effect; nearly all actives have a fitted effect of over 65% in size
#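 Using HEPG2 CAGA-GFP reporter cells at 1000 cells/well, we pinned test compounds, stimulated with recombinant TGF-beta (500 pg/mL final) and measured total well GFP after 18 h.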
# HepG2 viability = qHTS for Inhibitors of TGF-b: Cytotox Counterscreen; HepG2 CAGA-GFP viability, ATP luminescence, 18 h; Potency, µM (doses to about 46.1 µM), for inactives: at the highest dose activity change, negative = cytotoxicity, most hits filed as cytotoxic; 0.76% of 410,000 active; AID 588856, 2011
#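 HepG2 CAGA-GFP cells (1000/well, DMEM with 1% FBS) received compound, then TGF-beta at 500 pg/mL final, and were incubated 18 hours at 37 degrees C. Viability was read by CellTiter-Glo luminescence. Media-only wells were set as complete cell-killing and DMSO as no toxicity.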
# ATXN viability = Viability Counterscreen for Primary qHTS for Inhibitors of ATXN expression; S2 cells (HEK-293 line with an ATXN2-luciferase reporter) viability, CellTiter-Fluor protease fluorescence, 24 h; Potency, µM (highest dose often 56.7 µM), hits mostly cytotoxic; 0.49% of 400,000 active; AID 651635, 2014; note: nearly all actives have a fitted effect of over 40% in size
# ATXN2 expr inh = Primary qHTS for Inhibitors of ATXN expression; HEK-293 ATXN2-luciferase reporter, luminescence, 24 h; Potency, µM (titrated, usually from 57 µM), inactives show at the highest dose activity change, negative = inhibition, actives largely listed as inhibitors; 0.72% of 360,000 active; note: % is set by controls: 0 for no effect and ±100 for the full control effect; nearly all actives have a fitted effect of over 55% in size
#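 qHTS (up to 57 uM final) was run with 24 h compound exposure of reporter cells at 37 °C. Each well was multiplexed: SteadyGlo luminescence measured ATXN2-luciferase expression after a fluorogenic Gly-Phe-AFC viability readout (25 uM final).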
# HT1080-NT tox = qHTS for induction of synthetic lethality in tumor cells producing 2HG: qHTS for the HT-1080-NT fibrosarcoma cell line; HT-1080-NT fibrosarcoma viability, CellTiter-Glo ATP luminescence, 48 h; Potency, µM (top dose mostly 46.1 µM), inactives show at the highest dose activity, negative = less viability, hits mostly cytotoxic; 1.6% of 360,000 active;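 note: NT is the 2HG producing partner of a matched IDH1 knockdown line; 0% = DMSO-treated cells and -100% = media-only wells without cells; nearly all actives have a fitted effect of over 55% in size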
#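 A 48-hour cytotoxicity screen used HT-1080-NT cells plated 2 hours before compound delivery. ATP-based CellTiter-Glo luminescence measured viability, normalized to DMSO and no-cell controls.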
# Numbers without * were called inactive; i = inactive; ? = inconclusive; . = not tested or not shown; [ ] = another dose, or the depositor's remark. Only some compounds are listed: those with a hit (about 3.8% of all), similar ones and a draw of the others. Calls come from the whole dose curve; as a rule, active = well fitted curve in the direction sought with a large enough effect; inconclusive = small, poorly fitted or top-dose-only effect, or another doubt; inactive = no such curve, though single readings can be large; an effect the other way counts as inactive or inconclusive. Potency is the fitted concentration of half-maximal effect.
SMILES,HT1080 IDH1KD tx,TGFb inhibitor,HepG2 viability,ATXN viability,ATXN2 expr inh,HT1080-NT tox
NC1=NC[C@H](Cc2ccccc2)N1CCCCC1CCCCC1,-6%,?,-105%,?,25µM*,-7%
CCOc1ccccc1NC(=O)N1CCC2(CC1)Oc1ccccc1C(=O)N2Cc1ccccc1F,.,.,2%,.,.,.
COc1ccc(-c2cc(C(=O)NCc3ccco3)c3ccccc3n2)cc1OC,-6%,17%,0.5µM*,i,-12%,-8%
COc1ccc(OC)c2sc(N(CCCN(C)C)C(=O)CCS(=O)(=O)c3ccccc3)nc12,?,?,-96%,.,?,-1%
CC(=O)N(CC(O)CO)c1c(I)c(C(=O)NCCO)c(I)c(C(=O)NCC(O)CO)c1I (configuration not stated),.,.,.,i,-1%,.
COc1ccc(OCCN2CCC(C(=O)NC(c3ccc(Cl)cc3)c3cnccn3)CC2)cc1 (configuration not stated),-19%,-28%,-20%,i,-14%,-14%
CCOC(=O)C1CCN(C(=O)c2ccc(NC(=O)c3nsc4ccccc34)cc2)CC1,.,0%,-44%,.,.,.
O=C(Nc1cccnc1)c1ccc(Cl)c(S(=O)(=O)N2CCc3ccccc32)c1,0%,-31%,3.5µM*,i,-18%,5%
S=C(c1ccc2c(c1)OCO2)N1CCN(c2cccc(Cl)c2)CC1,3.3µM*,1%,11%,i,-6%,?
O=C(Nc1ccc(F)c(Cl)c1)C1Cc2c(-c3ccccc3Oc3ccccc3)ccnc2O1 (configuration not stated),0%,?,-26%,?,?,13µM*
O=[N+]([O-])c1ccc(/C=N\O)o1,.,.,.,i,2%,.
Cc1ccc(NC(C)C(=O)N/N=C/c2ccc([N+](=O)[O-])s2)cc1 (configuration not stated),?,?,-79%,i,33%[11.3 µM],?
Nc1nnc(SCC(=O)Nc2cccc(S(=O)(=O)N3CCOCC3)c2)s1,7%,?,-20%,?,-3%,6%
CCCCn1nnnc1C(c1cc2ccccc2o1)N1CCN(c2ccccc2F)CC1 (configuration not stated),7%,.,.,i,6%,16%
N#CC1=C(N)C(C#N)(C#N)C(c2ccc[nH]2)C2CCCC=C12 (configuration not stated),?,-9%,-23%,i,-16%,-24%
CCCCN(C)C(=O)c1ccc(Nc2nc(C(N)Cc3ccc(C(F)(F)F)cc3)cs2)nc1 (configuration not stated),16µM*,?,11µM*,32µM*,-1%,?
C#CCN1C=C(C(=O)OCC)C(C)N(Cc2ccccc2I)S1(=O)=O (configuration not stated),21µM*,?,-8%,i,?,?
CN1CCN(c2ccc(S(=O)(=O)N3CCCCC3)cc2NC(=O)/C=C/c2ccc(Cl)c([N+](=O)[O-])c2)CC1,?,?,-97%,?,22µM*,-15%
COCCN(C)C(=O)c1cnn(-c2ncc3c(n2)-c2ccccc2CC3)c1C,.,.,.,i,.,.
COc1ccc(-c2nnc(NC(=O)c3ccc(S(=O)(=O)N4CCCc5ccccc54)cc3)o2)cc1,11µM*,?,-3%,i,?,11µM*
COc1cccc(N2C(=O)CSC23C(=O)N(Cc2ccccc2)c2ccccc23)c1 (configuration not stated),.,8%,-9%,i,-19%,.
COc1ccc2sc(N(CCCN(C)C)C(=O)c3ccc(S(=O)(=O)N4CCCC4)cc3)nc2c1,-5%,19%,-11%,i,-8%,-4%
Cc1ccc(NC(=O)CSc2nc(-c3ccco3)cc(C(F)(F)F)n2)cc1,.,-7%,-17%,i,-12%,.
c1ccc(Cc2nnc(Sc3ccccc3)c3ccccc23)cc1,11µM*,?,20µM*,i,-38%,?
CN(C)c1nc(N)nc(CSc2nnnn2-c2ccc(F)cc2)n1,?,-22%,1%,i,-2%,0%
SMILES,HT1080 IDH1KD tx,TGFb inhibitor,HepG2 viability,ATXN viability,ATXN2 expr inh,HT1080-NT tox
O=S1(=O)c2ccccc2N(Cc2cccc(F)c2)c2ccccc21,.,-11%,-8%,i,-16%,.
CCc1ccc(/C=C/C(=O)c2cc(Br)ccc(=O)c2O)cc1,?,?,-76%,?,32µM*,21µM*
COc1cc2c(cc1NC(=S)Nc1cccc(C)c1)oc1ccccc12,?,-1%,-25%,i,-2%,10µM*
Cc1cnc(-n2ncc(C(=O)NCCCc3ccncc3)c2C)nc1-c1ccc(F)cc1,.,.,.,i,.,.
Cc1c(C(=O)NCC2COCCO2)cnn1-c1nccc(-c2cccs2)n1 (configuration not stated),.,.,.,i,.,.
O=C(Nc1nnc(-c2ccccc2)o1)c1ccc(Cl)cc1,?,?,-17%,.,20µM*,?
COc1ccc(-c2noc(CCCC(=O)O)n2)cc1,-2%,-10%,-5%,i,4µM*,-2%
CCN(Cc1ccccc1)c1ccccc1,4%,-1%,-12%,i,4%,0%
COc1ccc(Nc2c3c(nc4ccc(NC(=O)/C=C/c5cccc(OC)c5OC)cc24)CCCC3)cc1OC,.,3.5µM*,-93%,.,.,.
CN(C)CCNC(=O)c1cccc(-c2cnc3c(NC=O)cc(-c4cccc(F)c4)cn23)c1,?,20µM*,13µM*,.,?,?
Cc1ccccc1Cn1c(SCc2ccc(C(=O)N3CCCCC3)cc2)nc2ccncc21,.,13µM*,-30%,i,-13%,.
CCN(CC)S(=O)(=O)c1ccc2c(c1)N(CC(=O)N(C)Cc1ccccc1)C(=O)CO2,.,-13%,-8%,i,-7%,.
CN(C)c1ccc(-c2nc3ccccc3n2C)cc1,11µM*,?,8.9µM*,i,?,?
Cc1cccc(Cc2c(C)nc3nc(SCc4ccccc4C)nn3c2C)c1,.,?,-32%,i,0%,.
CC[C@H](C)[C@H]1O[C@]2(CC[C@@H]1C)C[C@@H]1C[C@@H](CC=C(C)[C@@H](O[C@H]3C[C@H](OC)[C@@H](O[C@H]4C[C@H](OC)[C@@H](O)[C@H](C)O4)[C@H](C)O3)[C@@H](C)C=CC=C3CO[C@@H]4[C@H](O)C(C)=C[C@@H](C(=O)O1)[C@]34O)O2,4.1µM*,3.2µM*,3.5µM*,3.5µM*,3.5µM*,2.9µM*
Cc1ccc(C)c(S(=O)(=O)/N=C2\C=C(NS(=O)(=O)c3ccccc3)C(=O)c3ccccc32)c1,-16%,?,-16%,i,-8%,-9%
CC(=O)Nc1cccc(NC(=O)c2c(-c3ccccc3)c(-c3ccccc3)nn(C)c2=O)c1,.,-24%,1%,.,.,.
